Most compounds without a hit are left out; they make up all but 5.8% or so of the library.
SW480 rereplic: DNA re-replication induction in SW480 cells; SW480 DNA re-replication, Hoechst DNA content imaging, 48 h; Potency, µM (series often up to 46.1 µM), without a hit: top-dose re-replication activation, hits mostly activators; hit rate 1.8% among 340,000; further: % of control where 0% means no effect; nearly all actives have a fitted effect of over 55% in size
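250 cells/well; 23 nL cpd via pin tool; 48 hr, 37 C, 5% CO2; Hoechst 40 min; imager read of total nuclear intensity, ex 405/em 500-530 nm.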
KB-V1 MDR tox: KB-V1 MDR subline cytotoxicity. KB-V1 MDR cells viability, CellTiter-Glo, 72 h. Potency, µM (top dose mostly 46.1 µM), hits mostly cytotoxic. hit rate 3.4% among 400,000. AID 1347076; further: on the % scale 0 is the no-effect control and ±100 the full control effect; nearly all actives have a fitted effect of over 60% in size
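Cytotoxicity toward P-gp-expressing KB-V1 cells was determined as loss of CellTiter-Glo luminescence after 72 h at 37 degrees C. Compounds were tested in quantitative HTS format across a concentration range, with curves fitted to normalized data.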
ALOX12 inh: blocks human arachidonate 12S-lipoxygenase; P18054; purified 12hLO, xylenol orange hydroperoxide absorbance; Potency, µM (titrated, usually from 108 µM), for inactives: top-dose activity change, negative = inhibition, usual class: inhibitors; hit rate 1.1% among 580,000; AID 1671190; further: on the % scale 0 is the no-effect control and ±100 the full control effect
Target sequence (P18054 whole entry, looked up): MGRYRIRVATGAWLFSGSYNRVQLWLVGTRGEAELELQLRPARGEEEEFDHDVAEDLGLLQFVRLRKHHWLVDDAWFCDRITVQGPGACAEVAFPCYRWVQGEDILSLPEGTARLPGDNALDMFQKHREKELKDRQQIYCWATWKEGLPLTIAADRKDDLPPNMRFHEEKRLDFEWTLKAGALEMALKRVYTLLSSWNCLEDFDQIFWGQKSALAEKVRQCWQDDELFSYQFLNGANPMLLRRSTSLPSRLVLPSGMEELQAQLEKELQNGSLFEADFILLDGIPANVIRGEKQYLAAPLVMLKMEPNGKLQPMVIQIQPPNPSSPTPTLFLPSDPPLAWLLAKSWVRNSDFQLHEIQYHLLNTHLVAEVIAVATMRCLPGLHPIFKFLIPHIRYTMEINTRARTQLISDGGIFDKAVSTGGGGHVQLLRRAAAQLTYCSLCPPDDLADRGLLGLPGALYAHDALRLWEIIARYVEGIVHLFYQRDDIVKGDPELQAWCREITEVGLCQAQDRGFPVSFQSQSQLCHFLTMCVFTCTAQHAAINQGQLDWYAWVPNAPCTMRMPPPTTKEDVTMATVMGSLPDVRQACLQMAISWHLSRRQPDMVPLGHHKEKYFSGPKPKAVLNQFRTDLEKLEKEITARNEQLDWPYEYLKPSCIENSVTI
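Purified human 12hLO (150 nM final) in 25 mM Hepes, 0.01% Triton X-100, pH 7.0 was preincubated 15 min at room temperature with compound. Then 40 uM arachidonic acid was added, 30 min. Hydroperoxide was read by Fe-XO absorbance ratio 573/405 nm.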
PINK1 modulator: PINK1 expression modulation; PINK1 immunofluorescence, high-content cytometry, 24 h; Potency, µM (series often up to 76.6 µM), for inactives: at the highest dose activation (PINK1 increase), usual class: activators; hit rate 0.2% among 410,000; active means well fitted activation curve with a large enough effect; inconclusive means small, poorly fitted or top-dose-only effect; cell line not stated here; further: % of control where 0% means no effect; nearly all actives have a fitted effect of over 65% in size
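Stable cell line, 250 cells/well, 12 h attachment; compounds pinned at 5 concentrations, 24 h; CCCP control. Fixed with nuclear dye, primary antibodies 12 h at 10 degrees C, secondary plus cell stain; laser-scanning cytometer read.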
KB-3-1 cytotox: KB-3-1 parental cell cytotoxicity; AID 1347075; Potency, µM (titrated, usually from 46.1 µM), actives largely listed as cytotoxic; KB-3-1 viability, CellTiter-Glo ATP luminescence, 72 h; hit rate 1.4% among 400,000; further: on the % scale 0 is the no-effect control and ±100 the full control effect; nearly all actives have a fitted effect of over 60% in size
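Multi-concentration cytotoxicity screen in KB-3-1 cells grown in DMEM lacking phenol red with 10% FBS. After 72 h at 37 °C with compound, ATP-dependent luminescence was recorded.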
MCF10A rereplic: DNA re-replication induction in MCF 10a cells; MCF 10A DNA re-replication, Hoechst nuclear intensity, 48 h; Potency, µM (titrated, usually from 46.1 µM), for inactives: at the top dose activity, positive = re-replication, usual class: activators; hit rate 2.9% among 350,000; further: % of control where 0% means no effect; nearly all actives have a fitted effect of over 50% in size
Starred values were filed as active, the others as inactive; [ ] = dose if it differs, or a comment. Unless noted, the call rests on the fitted dose curve; in most records, active means well fitted curve in the direction sought with a large enough effect; inconclusive means small, poorly fitted or top-dose-only effect, or another doubt; inactive means no such curve, though single readings can be large; an effect the other way counts as inactive or inconclusive. Potency means the concentration at half of the fitted maximal effect.

What do the screens show for `O=C(Nc1cccc(Cl)c1)Nc1sccc1-c1nc2ccccc2s1`?
SW480 rereplic: 18µM*; KB-V1 MDR tox: inconclusive; ALOX12 inh: -22%; PINK1 modulator: inconclusive; KB-3-1 cytotox: inactive; MCF10A rereplic: 16µM*

What do the screens show for `O=C(CSc1nc2c(sc3ccccc32)c(=O)n1CCc1ccccc1)NCc1ccco1`?
SW480 rereplic: -4%; KB-V1 MDR tox: 2.1µM*; ALOX12 inh: 0%; PINK1 modulator: -1%; KB-3-1 cytotox: inactive; MCF10A rereplic: -2%

What do the screens show for `Cc1nc2cc(NC(=O)CN(C)C(=O)c3ccco3)ccc2o1`?
ALOX12 inh: 10%

How did COc1cc(C(=O)Nc2ccc3c(c2)nc2n3CCN(C(C)C)C2)cc(OC)c1OC do in these assays?
ALOX12 inh: -26%

How did CCc1ccc(C(=O)CSc2nc3cc(S(=O)(=O)N4CCOCC4)ccc3n2CC)cc1 do in these assays?
SW480 rereplic: 13%; KB-V1 MDR tox: 21µM*; ALOX12 inh: -9%; PINK1 modulator: 1%; KB-3-1 cytotox: inactive; MCF10A rereplic: -2%

Results for CC1CCCN(S(=O)(=O)c2ccc(C(=O)Nc3ccccc3-c3nc4ccccc4[nH]3)cc2)C1 (configuration not stated) ?
SW480 rereplic: -2%; KB-V1 MDR tox: inactive; ALOX12 inh: 1%; PINK1 modulator: 7%; KB-3-1 cytotox: inactive; MCF10A rereplic: 0%

Results for O=C(/C=C/c1ccccc1Cl)c1ccc(O)cc1 ?
SW480 rereplic: inconclusive; KB-V1 MDR tox: inconclusive; ALOX12 inh: inconclusive; PINK1 modulator: -2%; KB-3-1 cytotox: inactive; MCF10A rereplic: inconclusive

What do the screens show for `O=C(NNc1ccccc1Br)C(O)(c1cccc(C(F)(F)F)c1)c1cccc(C(F)(F)F)c1`?
SW480 rereplic: inconclusive; KB-V1 MDR tox: 18µM*; ALOX12 inh: -32%; PINK1 modulator: -2%; KB-3-1 cytotox: inconclusive; MCF10A rereplic: inconclusive

Results for COc1ccc(-c2cc(=O)c3cc(F)ccc3[nH]2)cc1 ?
SW480 rereplic: 13%; KB-V1 MDR tox: inactive; ALOX12 inh: -24%; PINK1 modulator: -1%; KB-3-1 cytotox: inactive; MCF10A rereplic: inconclusive

How did COC(=O)c1sccc1NC(=O)COc1ccc(C)cc1 do in these assays?
SW480 rereplic: -3%; KB-V1 MDR tox: inactive; ALOX12 inh: -2%; PINK1 modulator: 1%; KB-3-1 cytotox: inactive; MCF10A rereplic: -4%

Results for Fc1cccc(-c2nn[nH]n2)c1 ?
SW480 rereplic: -4%; KB-V1 MDR tox: inactive; ALOX12 inh: 25µM*; PINK1 modulator: 3%; KB-3-1 cytotox: inactive; MCF10A rereplic: -3%

How did Cc1nc2cc(NS(=O)(=O)c3ccccc3C(F)(F)F)ccc2o1 do in these assays?
ALOX12 inh: 23%

What do the screens show for `COc1ccc2c(C)nc(Nc3nc(-c4ccccc4)cc(=O)[nH]3)nc2c1`?
SW480 rereplic: 3.7µM*; KB-V1 MDR tox: inconclusive; ALOX12 inh: 0%; PINK1 modulator: 5%; KB-3-1 cytotox: 4.6µM*; MCF10A rereplic: 4.6µM*

What do the screens show for `Cc1ccc2nc(SC(C)C(=O)NC3CCCc4ccccc43)[nH]c2c1` (configuration not stated)?
KB-V1 MDR tox: 21µM*; ALOX12 inh: -12%; PINK1 modulator: inconclusive; KB-3-1 cytotox: inactive; MCF10A rereplic: inconclusive

Results for Cc1ccc(-c2csc(/C=C/c3cccc(C(F)(F)F)c3)n2)cc1 ?
ALOX12 inh: -22%

What do the screens show for `C/C(=N/O)c1cc(Cl)ccc1O`?
ALOX12 inh: -17%

Results for CC1=C[C@@H](CNC(=O)c2cncnc2)[C@H](C(C)C)C[C@H]1Cc1nnc(-c2ccncc2)o1 ?
ALOX12 inh: -7%[176 µM]

What do the screens show for `Cc1cccc(-n2ncc3c(N)ncnc32)c1`?
SW480 rereplic: 1%; KB-V1 MDR tox: 8.2µM*; ALOX12 inh: 26%[57.4 µM]; PINK1 modulator: -2%; KB-3-1 cytotox: inconclusive; MCF10A rereplic: -2%

Results for O=C1CC(c2cccc(Cl)c2)c2cc3c(cc2N1)CCC3 (configuration not stated) ?
SW480 rereplic: -2%; KB-V1 MDR tox: 8.2µM*; ALOX12 inh: inconclusive; PINK1 modulator: 8%[38.3 µM]; KB-3-1 cytotox: inactive; MCF10A rereplic: 4%

How did CC(C)c1ccc(CC(=O)N2CCC2(C)C(=O)Nc2ccc3c(c2)OCCO3)cc1 (configuration not stated) do in these assays?
KB-V1 MDR tox: 16µM*; ALOX12 inh: 1%; PINK1 modulator: 1%; KB-3-1 cytotox: inactive

Results for CC(=O)C1(O)C(C)CC2C3CCC4CC(O)CCC4(C)C3=CCC21C (configuration not stated) ?
SW480 rereplic: inconclusive; KB-V1 MDR tox: inactive; ALOX12 inh: -1%; PINK1 modulator: inconclusive; KB-3-1 cytotox: inactive; MCF10A rereplic: 18µM*

Results for O=c1oc2cc(O)ccc2cc1-c1nc(-c2ccc(Cl)cc2)cs1 ?
ALOX12 inh: 8%

Results for C=CCSc1nc2c(c(=O)[nH]c(=O)n2C)n1C/C=C(/C)Cl ?
SW480 rereplic: -8%; KB-V1 MDR tox: 13µM*; ALOX12 inh: 2%; PINK1 modulator: -1%; KB-3-1 cytotox: inactive; MCF10A rereplic: 16%

How did CNC(=O)c1ccc(-c2nc(CN3CCN(C(=O)Nc4ccc(C)cc4Cl)CC3)c(C)o2)cc1 do in these assays?
ALOX12 inh: 5%

How did O=C(O)/C(=C\c1ccc(Cl)c([N+](=O)[O-])c1)c1ccc(S(=O)(=O)N2CCCC2)s1 do in these assays?
SW480 rereplic: -1%; KB-V1 MDR tox: inactive; ALOX12 inh: 18µM*; PINK1 modulator: -2%; KB-3-1 cytotox: inactive; MCF10A rereplic: 6%

How did Cc1[nH]n(-c2cccc3ccccc23)c(=O)c1/C=N/NC(=O)c1cccc([N+](=O)[O-])c1 do in these assays?
SW480 rereplic: inconclusive; KB-V1 MDR tox: 3.3µM*; ALOX12 inh: 45µM*; PINK1 modulator: 0%; KB-3-1 cytotox: inconclusive; MCF10A rereplic: inconclusive

How did COc1ccc(OC)c(S(=O)(=O)NCC(c2ccco2)N2CCc3ccccc32)c1 (configuration not stated) do in these assays?
SW480 rereplic: 9%; KB-V1 MDR tox: inconclusive; ALOX12 inh: 40µM*; PINK1 modulator: -1%; KB-3-1 cytotox: inactive; MCF10A rereplic: 10%
